Inconclusive results are not listed. Activity calls are given as the source filed them. Calls follow the shape of the dose curve; as a rule, active = well fitted curve in the direction sought with a large enough effect; inconclusive = small, poorly fitted or top-dose-only effect, or another doubt; inactive = no such curve, though single readings can be large; an effect the other way counts as inactive or inconclusive. Numbered stars: 1 amine (or outer) side, 2 acyl side, 3 side chain; on linkers, the order of the positions; unused ones are H or OH. Bridge positions count the residues as written; N and C are the ends. Square brackets hold non-standard residues; d marks the D form. Peptide text beside a SMILES is read from it. I, II: the chains in the order shown. Actinocin(9to1) = Cc1c2oc3c(C)ccc(C(=O)[*:1])c3nc-2c(C(=O)[*:2])c(N)c1=O; NMeV = CN[C@H](C(=O)O)C(C)C; Sar = CNCC(=O)O
Assays:
[1] = Cell Viability - LYMP2-004 (AID 966); also: nearly all actives have a fitted effect of over 65% in size
In short: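 Human lymphoblastoid cells (2500/well) in complete medium were treated with compounds for 24 hr at 37 C, then intracellular ATP was measured by CellTiter-Glo luminescence. AC50 values came from Hill-equation fits of concentration-response data.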

[2] = Cell Viability - LYMP2-005 (AID 967)
In short: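 LYMP2-005 human lymphoblastoid cells (2500/well) were treated with compounds for 24 h at 37 C. Intracellular ATP was then measured by CellTiter-Glo luminescence after 30 min at room temperature. AC50 values came from Hill-equation fits of qHTS concentration-response data.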

[3] = Cell Viability - LYMP2-009 (AID 968); also: nearly all actives have a fitted effect of over 55% in size
[4] = Cell Viability - LYMP2-011 (AID 969); also: nearly all actives have a fitted effect of over 60% in size
In short: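 Human lymphoblastoid cells (2500/well) were plated in complete medium, preincubated 5 hr at 37 C, then exposed to compounds for 24 hr at 37 C. Intracellular ATP was read by CellTiter-Glo luminescence, and AC50 came from Hill-equation concentration-response fits.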

[5] = Cell Viability - LYMP2-013 (AID 970); also: nearly all actives have a fitted effect of over 55% in size
In short: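 Human lymphoblastoid cells, 2500/well, were preincubated 5 hr at 37 C, then treated with compounds for 24 hr at 37 C in complete medium. Intracellular ATP was read by CellTiter-Glo luminescence; AC50 from Hill-equation fits of concentration-response data.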

[6] = Cell Viability - LYMP2-015 (AID 971); also: nearly all actives have a fitted effect of over 55% in size
In short: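 Human lymphoblastoid cells (2500/well) in complete medium were preincubated 5 hr at 37 C, then compound-treated 24 hr at 37 C. Intracellular ATP was read by CellTiter-Glo luminescence after 30 min at room temperature; AC50 came from Hill-equation concentration-response fits.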

[7] = Cell Viability - LYMP2-017 (AID 972); also: nearly all actives have a fitted effect of over 55% in size
In short: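 Human lymphoblastoid cells (2500/well) were seeded in complete medium, held 5 hr at 37 C, then exposed to compounds for 24 hr at 37 C. Intracellular ATP was read by CellTiter-Glo luminescence after 30 min at room temperature, with AC50 values from Hill-equation fits.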

[8] = Cell Viability - LYMP2-019 (AID 973); also: nearly all actives have a fitted effect of over 55% in size
In short: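 Human lymphoblastoid cells were seeded at 2500 cells/well, preincubated 5 hr at 37 C, then exposed to compounds for 24 hr at 37 C in complete medium. Intracellular ATP was measured by CellTiter-Glo luminescence; AC50 from Hill fits.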

[9] = Cell Viability - LYMP2-021 (AID 974)
In short: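 Human lymphoblastoid cells (2500/well) were preincubated 5 hr at 37 C, then exposed to compounds for 24 hr at 37 C in complete medium. Intracellular ATP was read by CellTiter-Glo luminescence; AC50 came from Hill-equation fits of concentration-response data.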

[10] = Cell Viability - LYMP2-023 (AID 975); also: nearly all actives have a fitted effect of over 55% in size
In short: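 Human lymphoblastoid cells (2500/well) were preincubated 5 hr at 37 C, then exposed to compounds for 24 hr at 37 C in complete medium. Cellular ATP was read by CellTiter-Glo luminescence, and AC50 came from Hill-equation fits.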

Measured: Potency
Potency is read from the fitted curve at half-maximal effect.

C[C@]12CC[C@@H]3c4ccc(O)cc4CC[C@H]3[C@@H]1CC[C@@H]2O
inactive: all assays above

Oc1c(Cl)cc(Cl)cc1Sc1cc(Cl)cc(Cl)c1O
inactive: [2]
active: [3] 50.1 µM | [5] 50.1 µM | [9] 39.8 µM

CC(=O)O[C@]1(C(C)=O)CC[C@H]2[C@@H]3C[C@H](C)C4=CC(=O)CC[C@]4(C)[C@H]3CC[C@@]21C
active: [1] 31.6 µM | [3] 39.8 µM | [4] 39.8 µM | [5] 31.6 µM | [6] 39.8 µM | [7] 31.6 µM | [9] 39.8 µM

NC(=NCCCCCCN=C(N)/N=C(\N)Nc1ccc(Cl)cc1)/N=C(\N)Nc1ccc(Cl)cc1
active: [3] 50.1 µM | [4] 39.8 µM | [5] 39.8 µM | [6] 39.8 µM | [7] 39.8 µM | [9] 39.8 µM | [10] 50.1 µM

CC(=O)Oc1ccc(C(c2ccc(OC(C)=O)cc2)c2ccccn2)cc1
inactive: all assays above

O=c1ccc2ccccc2o1
inactive: all assays above

O=C1OC(c2ccc(O)cc2)(c2ccc(O)cc2)c2ccccc21
inactive: all assays above

COc1cccc2c1C(=O)c1c(O)c3c(c(O)c1C2=O)C[C@@](O)(C(C)=O)C[C@@H]3O[C@H]1C[C@H](N)[C@H](O)[C@H](C)O1
active: [2] 0.158 µM | [3] 0.251 µM | [5] 2 µM | [7] 0.631 µM | [8] 3.98 µM

CN(C)/N=N/c1nc[nH]c1C(N)=O
inactive: all assays above

Nc1ccc(C(=O)O)cc1
inactive: all assays above

O=C(O)CCCCC(=O)O
inactive: all assays above

CC/C(=C(/CC)c1ccc(O)cc1)c1ccc(O)cc1
inactive: all assays above

C=CCc1ccc(O)c(OC)c1
inactive: all assays above

C=C(CC)C(=O)c1ccc(OCC(=O)O)c(Cl)c1Cl
active: [3] 50.1 µM | [4] 50.1 µM | [5] 50.1 µM | [6] 50.1 µM | [7] 50.1 µM | [8] 39.8 µM | [9] 39.8 µM

COc1cccc2c1C(=O)c1c(O)c3c(c(O)c1C2=O)C[C@@](O)(C(=O)CO)C[C@@H]3O[C@H]1C[C@H](N)[C@H](O)[C@H](C)O1
active: [1] 0.501 µM | [2] 0.398 µM | [3] 0.251 µM | [4] 0.251 µM | [5] 1 µM | [6] 0.158 µM | [7] 0.631 µM | [8] 0.631 µM | [9] 0.398 µM | [10] 0.398 µM

Oc1ccc(O)cc1
inactive: [10]
active: [1] 39.8 µM | [2] 39.8 µM | [3] 50.1 µM | [4] 39.8 µM | [6] 50.1 µM | [7] 39.8 µM | [9] 50.1 µM

CC(O)C(=O)O (stereo not drawn)
inactive: all assays above

CCCCCCc1ccc(O)cc1O
not listed: [1]
inactive: all other assays above

COC1=CC(=O)C[C@@H](C)[C@]12Oc1c(Cl)c(OC)cc(OC)c1C2=O
inactive: all assays above

CC(C)(C)CC(C)(C)c1ccc(OCCOCC[N+](C)(C)Cc2ccccc2)cc1
active: [1] 39.8 µM | [3] 31.6 µM | [4] 31.6 µM | [5] 25.1 µM | [6] 25.1 µM | [7] 31.6 µM | [8] 39.8 µM | [9] 31.6 µM | [10] 39.8 µM

Cc1c2oc3c(C)ccc(C(=O)N[C@@H]4C(=O)N[C@H](C(C)C)C(=O)N5CCC[C@H]5C(=O)N(C)CC(=O)N(C)[C@@H](C(C)C)C(=O)O[C@@H]4C)c3nc-2c(C(=O)N[C@@H]2C(=O)N[C@H](C(C)C)C(=O)N3CCC[C@H]3C(=O)N(C)CC(=O)N(C)[C@@H](C(C)C)C(=O)O[C@@H]2C)c(N)c1=O (I: T[dV]P[Sar][NMeV] / II: T[dV]P[Sar][NMeV]; ester I:1-I:C, II:1-II:C; linker I:N-II:N via Actinocin(9to1))
active: [7] 0.01 µM | [9] 0.0025 µM

From PubChem BioAssay (NCATS)
